From PubChem BioAssay (NCI)
Compounds without any hit were thinned out: in the full panel of roughly 79,000, 15% have a hit. The source made the active and inactive calls. No stated cut-off is given here; in the data, active means growth inhibition above about 70%; inactive means the rest.

How the values were obtained:
[1] = NCI Yeast Anticancer Drug Screen. Data for the wt1 strain (AID 149);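 further: 0% = growth of vehicle-treated wt1 cultures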; details: S. cerevisiae wt1 strain (SPY 50644) growth inhibition, active compounds read high
Procedure, shortened: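 Using yeast strain wt1, compound-induced growth inhibition was determined against vehicle-treated cultures.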

[2] = NCI Yeast Anticancer Drug Screen. Data for the mgt1 strain (AID 153); details: S. cerevisiae mgt1 mutant growth inhibition, active compounds read high
Procedure, shortened: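 In the mgt1 strain, test compounds were added and growth inhibition was determined relative to vehicle-treated controls.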

[3] = NCI Yeast Anticancer Drug Screen. Data for the rad50 strain (AID 155);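 further: 0% = growth of vehicle-only cultures of the same strain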; details: S. cerevisiae rad50 strain growth inhibition, active compounds read high
Procedure, shortened: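 Relative growth inhibition (compound vs vehicle) was measured in yeast with a defined repair-gene alteration.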

[4] = NCI Yeast Anticancer Drug Screen. Data for the mec2-1 strain (AID 157); details: S. cerevisiae mec2-1 strain, active compounds read high
Procedure, shortened: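 Each compound was tested on mec2-1 yeast, a strain altered in DNA damage repair or cell cycle control. Growth inhibition is reported relative to vehicle.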

[5] = NCI Yeast Anticancer Drug Screen. Data for the rad14 strain (AID 159);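 further: 0% = growth of vehicle-treated control cultures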; details: S. cerevisiae rad14 strain growth inhibition, active compounds read high
Procedure, shortened: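 Screen for anticancer potential: a yeast strain altered in DNA damage repair is grown with compound, and reduced growth is quantified against vehicle controls.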

[6] = NCI Yeast Anticancer Drug Screen. Data for the sgs1 mgt1 strain (AID 161);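 further: 0% = growth of cultures given vehicle only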; details: S. cerevisiae sgs1 mgt1 strain, active compounds read high
Procedure, shortened: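 Mutant yeast exposed to compound; growth scored against vehicle-only wells.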

[7] = NCI Yeast Anticancer Drug Screen. Data for the CLN2oe strain (AID 163);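 further: 0% = growth of vehicle-only control cultures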; details: S. cerevisiae CLN2oe strain, active compounds read high
Procedure, shortened: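 First, the altered yeast strain was treated with each compound; second, its growth was measured; finally, inhibition was derived by comparison with vehicle controls.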

[8] = NCI Yeast Anticancer Drug Screen. Data for the cln2 rad14 strain (AID 165);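 further: 0% = growth equal to vehicle treated cultures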; details: S. cerevisiae cln2 rad14 strain, active compounds read high
Procedure, shortened: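 Test compounds were added to cln2 rad14 yeast cultures; inhibition of growth was then determined by comparison with vehicle treatment.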

[9] = NCI Yeast Anticancer Drug Screen. Data for the bub3 strain (AID 167); details: S. cerevisiae bub3 mutant strain, active compounds read high
Procedure, shortened: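 Screening used yeast with an engineered genetic alteration affecting cell cycle control. Compound-exposed cultures were compared with vehicle cultures, and reduced growth was taken as inhibition.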

[10] = NCI Yeast Anticancer Drug Screen. Data for the wt2 strain (AID 169);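 further: 0% = growth of vehicle-treated yeast cultures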; details: S. cerevisiae wt2 strain growth inhibition, active compounds read high
Procedure, shortened: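 The panel's yeast strains carry defined changes in DNA repair or cell cycle genes. Each strain is grown with compound, and growth loss is scored relative to vehicle.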

[11] = NCI Yeast Anticancer Drug Screen. Data for the mlh1 strain (AID 171);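 further: 0% = growth of vehicle-treated control cultures of the same strain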; details: S. cerevisiae mlh1 strain growth inhibition, active compounds read high
Procedure, shortened: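 Inhibition values reflect reduced yeast growth in the presence of compound, referenced to vehicle controls, using a strain chosen for its alteration in DNA repair or cell cycle control.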

[12] = NCI Yeast Anticancer Drug Screen. Data for the sgs1 strain (AID 173);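 further: 0% = growth of vehicle-only control cultures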; details: S. cerevisiae sgs1 mutant, active compounds read high
Procedure, shortened: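 Vehicle-treated cultures served as reference for growth inhibition of a yeast strain altered in DNA damage repair or cell cycle control after compound exposure.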

[13] = NCI Yeast Anticancer Drug Screen. Data for the mlh1 rad18 strain (AID 175); details: S. cerevisiae mlh1 rad18 strain growth inhibition, active compounds read high
Procedure, shortened: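 Inhibition values reflect reduced growth of mutant yeast versus vehicle-treated controls following compound exposure; the mutations affect DNA damage repair.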

[14] = NCI Yeast Anticancer Drug Screen. Data for the rad18 strain (AID 177); details: S. cerevisiae rad18 mutant growth inhibition, active compounds read high
Procedure, shortened: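 Steps: expose repair-mutant yeast to compound; measure growth; express as inhibition relative to vehicle control.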

[15] = NCI Yeast Anticancer Drug Screen. Data for the rad50EPP+ strain (AID 151);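 further: 0% = growth of vehicle-treated control cultures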; details: S. cerevisiae rad50 mutant strain, active compounds read high
Procedure, shortened: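 Genetically defined yeast (rad50EPP+, DNA damage repair alteration) is grown with compound, and inhibition of growth is expressed relative to vehicle-treated controls.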

[16] = at 5.0 µM (retest, dose inferred, filed as 0.5)
[17] = at 50.0 µM (retest, dose inferred, filed as 5.0)

Measured: growth inhibition

COC(=O)C1C2c3ccccc3C(c3ccccc32)C1C(=O)OC (stereo unspecified)
active: [6]; [17] 70% | [6]; at 50.0 µM 72.5%
inactive: [1]; at 1.2 µM 7% | [1]; at 3.7 µM 5% | [1]; at 11.0 µM 5% | [1]; at 33.0 µM 8% | [1]; at 100.0 µM 7% | [2]; at 1.2 µM -2% | [2]; at 3.7 µM -1% | [2]; at 11.0 µM -2% | [2]; at 33.0 µM 2% | [2]; at 100.0 µM 11% | [3]; at 1.2 µM 4% | [3]; at 3.7 µM 1% | [3]; [16] 6% | [3]; at 11.0 µM 3% | [3]; at 33.0 µM 7% | [3]; [17] 47% | [3]; at 50.0 µM 14.8% | [3]; at 100.0 µM 7% | [4]; at 1.2 µM -2% | [4]; at 3.7 µM -3% | [4]; [16] -3% | [4]; at 11.0 µM -1% | [4]; at 33.0 µM 0% | [4]; [17] 15% | [4]; at 50.0 µM 41.5% | [4]; at 100.0 µM 9% | [5]; at 1.2 µM 2% | [5]; at 3.7 µM 2% | [5]; at 11.0 µM 0% | [5]; at 33.0 µM 8% | [5]; at 100.0 µM 13% | [6]; [16] 5% | [7]; at 1.2 µM 2% | [7]; at 3.7 µM -1% | [7]; at 11.0 µM 0% | [7]; at 33.0 µM 7% | [7]; at 100.0 µM 17% | [8]; [16] -3% | [8]; [17] 28% | [8]; at 50.0 µM 8.85% | [9]; at 1.2 µM -1% | [9]; at 3.7 µM -2% | [9]; [16] 19% | [9]; at 11.0 µM -4% | [9]; at 33.0 µM 1% | [9]; [17] 27% | [9]; at 50.0 µM 14.4% | [9]; at 100.0 µM 2% | [10]; at 1.2 µM -2% | [10]; at 3.7 µM -6% | [10]; at 11.0 µM -1% | [10]; at 33.0 µM 5% | [10]; at 100.0 µM -1% | [11]; at 1.2 µM -2% | [11]; at 3.7 µM -2% | [11]; at 11.0 µM -3% | [11]; at 33.0 µM 1% | [11]; at 100.0 µM 11% | [12]; at 1.2 µM -6% | [12]; at 3.7 µM -17% | [12]; at 11.0 µM -11% | [12]; at 33.0 µM -4% | [12]; at 100.0 µM 2% | [13]; [16] 17% | [13]; [17] 69% | [13]; at 50.0 µM 17.1% | [14]; at 1.2 µM 0% | [14]; at 3.7 µM 2% | [14]; at 11.0 µM 4% | [14]; at 33.0 µM 7% | [14]; at 100.0 µM 8%

COC(=O)C1=C(C(=O)OC)SC2(S1)C(C(=O)OC)=C(C(=O)OC)Sc1c2ssc1=O
inactive: [1]; at 1.2 µM 27% | [1]; at 3.7 µM 26% | [1]; at 11.0 µM 66% | [15]; at 1.2 µM 9% | [15]; at 3.7 µM 8% | [15]; at 11.0 µM 30% | [15]; at 33.0 µM 56% | [15]; at 100.0 µM 54% | [3]; at 1.2 µM 46% | [3]; [16] 13% | [4]; at 1.2 µM 16% | [4]; at 3.7 µM 17% | [4]; [16] 17% | [6]; [16] 26% | [7]; at 1.2 µM 14% | [7]; at 3.7 µM 26% | [9]; at 1.2 µM 23% | [9]; at 3.7 µM 32% | [9]; [16] 55% | [10]; at 1.2 µM 21% | [10]; at 3.7 µM 54% | [11]; at 1.2 µM 44% | [11]; at 3.7 µM 51% | [13]; [16] 26% | [14]; at 1.2 µM 30% | [14]; at 3.7 µM 55%
active: [1]; at 33.0 µM 99% | [1]; at 100.0 µM 94% | [3]; at 3.7 µM 73% | [3]; at 11.0 µM 93% | [3]; at 33.0 µM 98% | [3]; [17] 95% | [3]; at 50.0 µM 82.2% | [3]; at 100.0 µM 91% | [4]; at 11.0 µM 85% | [4]; at 33.0 µM 98% | [4]; [17] 95% | [4]; at 50.0 µM 86.2% | [4]; at 100.0 µM 88% | [6]; [17] 95% | [6]; at 50.0 µM 84.1% | [7]; at 11.0 µM 91% | [7]; at 33.0 µM 98% | [7]; at 100.0 µM 91% | [8]; [16] 70% | [8]; [17] 95% | [8]; at 50.0 µM 86.2% | [9]; at 11.0 µM 88% | [9]; at 33.0 µM 98% | [9]; [17] 94% | [9]; at 50.0 µM 78.8% | [9]; at 100.0 µM 91% | [10]; at 11.0 µM 99% | [10]; at 33.0 µM 96% | [10]; at 100.0 µM 89% | [11]; at 11.0 µM 88% | [11]; at 33.0 µM 99% | [11]; at 100.0 µM 92% | [13]; [17] 96% | [13]; at 50.0 µM 86.8% | [14]; at 11.0 µM 91% | [14]; at 33.0 µM 95% | [14]; at 100.0 µM 90%

Br[C](Br)(Br)[Hg][c]1ccccc1
active: [3]; [16] 99% | [3]; [17] 98% | [3]; at 50.0 µM 87.3% | [4]; [16] 100% | [4]; [17] 99% | [4]; at 50.0 µM 89.8% | [6]; [16] 100% | [6]; [17] 99% | [6]; at 50.0 µM 90% | [8]; [16] 99% | [8]; [17] 98% | [8]; at 50.0 µM 89.3% | [9]; [16] 100% | [9]; [17] 99% | [9]; at 50.0 µM 89.1% | [13]; [16] 99% | [13]; [17] 98%

[Pt].c1ccc(P(CCP(c2ccccc2)c2ccccc2)CCP(c2ccccc2)c2ccccc2)cc1
active: [3]; at 33.0 µM 94% | [3]; [17] 90% | [3]; at 50.0 µM 79% | [3]; at 100.0 µM 93% | [4]; at 33.0 µM 94% | [4]; [17] 94% | [4]; at 50.0 µM 85.2% | [4]; at 100.0 µM 94% | [6]; [17] 90% | [6]; at 50.0 µM 82% | [8]; [17] 91% | [8]; at 50.0 µM 79.2% | [9]; at 33.0 µM 96% | [9]; [17] 91% | [9]; at 50.0 µM 75.7% | [9]; at 100.0 µM 95% | [13]; [17] 92% | [13]; at 50.0 µM 75.8%
inactive: [3]; at 1.2 µM -13% | [3]; at 3.7 µM 11% | [3]; [16] 22% | [3]; at 11.0 µM 23% | [4]; at 1.2 µM -27% | [4]; at 3.7 µM -14% | [4]; [16] -3% | [4]; at 11.0 µM 6% | [6]; [16] 8% | [8]; [16] 43% | [9]; at 1.2 µM 8% | [9]; at 3.7 µM 4% | [9]; [16] 4% | [9]; at 11.0 µM 26% | [13]; [16] 16%
